This is a sample that favours compounds with a hit; in the whole collection about 2.1% have one here.
aSyn yeast inh: inhibitors of alpha-synuclein toxicity in yeast | AID 652106 | Potency, µM (highest dose often 46.1 µM), without a hit: at the highest dose growth rescue (activation), actives largely listed as activators | Yeast expressing alpha-synuclein, growth rescue, BacTiter-Glo, 24 h | 0.14% of 370,000 active; further: % of control where 0% means no effect; nearly all actives have a fitted effect of over 65% in size
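Readout is rescue of growth in alpha-synuclein-expressing yeast, so inhibitors of toxicity appear as activators. Growth after 24 hr at 30 deg C in galactose medium is quantified by luminescence.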
Abeta yeast res: compounds reversing amyloid beta toxicity in yeast; yeast expressing A-beta42, growth rescue, OD600, 48 h; response scale: 0% DMSO, 100% iron-clioquinol control; Potency, µM (doses to about 46.1 µM), actives largely listed as activators; 0.063% of 410,000 active; AID 1347071; further: nearly all actives have a fitted effect of over 55% in size
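Yeast growth medium received pinned compounds, then yeast cells expressing toxic A-beta were added; plates incubated at 30 C for 48 hr. Growth read as absorbance at 600 nm, normalized to DMSO and equimolar FeCl3 plus clioquinol controls.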
FUS suppressor: suppressors of FUS proteinopathy in yeast. S. cerevisiae FUS-expressing, growth rescue, OD600, 24 h. Potency, µM (highest dose often 76.6 µM), usual class: activators. 0.24% of 390,000 active. AID 1347120;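 further: plate controls were DMSO vehicle for no effect and reference control for full effect; nearly all actives have a fitted effect of over 55% in size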
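Yeast FUS proteinopathy model; galactose-induced FUS (2%), starting OD 0.005. Cpds in dilution series, 24hr, 30C, 99% humidity. Abs 600 nm growth. Pos ctrl CP55940 (top 92uM final); neg ctrl DMSO.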
TDP-43 yeast inh: inhibitors of TDP-43 toxicity in yeast; Potency, µM (series often up to 46.1 µM), for inactives: top-dose growth rescue (activation), most hits filed as activators; TDP-43 expressing yeast growth rescue, BacTiter-Glo, 24 h; 1.8% of 410,000 active; AID 652104; further: % of control where 0% means no effect; nearly all actives have a fitted effect of over 50% in size
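Growth rescue of TDP-43-toxic yeast measured as ATP luminescence (BacTiter-Glo). Cells grown to mid-log in raffinose, induced in galactose at OD600=0.02, exposed to compound 24 hr at 30 deg C.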
An asterisk follows results filed as active; i = inactive; ? = inconclusive; nt = not tested or not shown. The call rests on the fitted dose curve; in most records, active means well fitted curve in the direction sought with a large enough effect; inconclusive means small, poorly fitted or top-dose-only effect, or another doubt; inactive means no such curve, though single readings can be large; an effect the other way counts as inactive or inconclusive. Potency means the concentration at half of the fitted maximal effect.

SMILES | aSyn yeast inh | Abeta yeast res | FUS suppressor | TDP-43 yeast inh
Cc1ccc(Cc2c(-c3ccccc3)nc3c4ccccc4ccn23)cc1 | 1% | i | ? | 14µM*
Cc1cc(NC(=O)c2cccnc2)ccc1Br | -7% | i | i | 11µM*
Oc1ccccc1C=NNC(=S)NC1CC2C=CC1C2 (centres undefined) | ? | ? | i | 13µM*
O=C(COc1ccc(Cl)cc1)NCCSCc1ccccc1Cl | 2% | i | i | 25µM*
CCCC(C(=O)c1ccccc1)n1cncn1 (centres undefined) | -1% | i | i | -15%
COc1ccc(OC)c(NS(=O)(=O)c2ccc(Br)s2)c1 | nt | i | i | 22µM*
COc1ccc(CCNC(=O)c2oc3ccccc3c2C)cc1 | -1% | i | i | 38%
O=C1CCCCCN1C(=O)c1ccccc1 | -1% | i | i | -16%
COC(=O)CCCn1cc(CN2CC=CS2(=O)=O)nn1 | nt | nt | i | nt
COc1cc(/C=N/NC(=S)NC2CC3CCC2C3)ccc1O (centres undefined) | -9% | 11µM* | i | 22µM*
O=C(NCc1ccccc1Cl)C1CCCN(C(=O)c2cnn(-c3ccccc3)c2-n2cccc2)C1 (centres undefined) | nt | i | i | 21%
Cn1nc(C(C)(C)C)cc1NC(=O)C1(C)CCN1C(=O)C1(c2ccccc2)CC1 (centres undefined) | 9% | i | i | ?
COc1ccc([C@H]2CC(=O)C=C(c3ccccc3)C2)cc1OC | 1% | i | i | ?
Cc1nnc(Sc2nc3ccccc3o2)c2ccccc12 | ? | i | i | 14µM*
O=C(NCc1ccco1)c1cc([N+](=O)[O-])ccc1N1CCCCC1 | 0% | i | i | 14µM*
Cc1ccc2cc3c(N)nn(C(=O)c4cccc(F)c4)c3nc2c1 | nt | i | i | 20%
CCOC(=O)c1c(NC(=O)c2cc(OCC)c(OCC)c(OCC)c2)sc2c1CCCCC2 | nt | i | i | 7%
Cc1ccc(NC(=O)c2cccc(NC(=O)CC3SC(N4CCCCC4)=NC3=O)c2)nc1 (centres undefined) | -1% | i | i | 13%
CCOC(=O)CSc1c(-c2cccs2)[nH]c2ccccc12 | 4% | ? | i | 16µM*
O=C(O)CSc1nc2ccccc2nc1N1CCCCC1 | nt | i | i | 20µM*
COc1ccc(N2CCN(C(=O)CSc3nc(-c4ccc(C(C)C)cc4)no3)CC2)cc1 | nt | i | i | 11%
Cn1ccc2c(-c3cncc4ccccc34)cc3c(c21)C1CCC3C1 (centres undefined) | -20% | i | i | 28µM*
O=C(Nc1cccc(NC(=O)c2ccc3c(c2)OCO3)c1)c1ccccc1 | -3% | i | i | 19%
c1ccc(CN=C2NN=C(c3ccccc3)CS2)cc1 | 5% | i | i | 13µM*
Fc1cccc(Nc2ncnc3sccc23)c1 | -8% | i | i | 20µM*
SMILES | aSyn yeast inh | Abeta yeast res | FUS suppressor | TDP-43 yeast inh
C/C(N)=C(/C#N)C(=O)COC(=O)c1cc(-c2ccc(Br)cc2)nc2ccccc12 | 1% | i | i | 5%
COc1ccc(Cl)cc1NC(=S)NCCc1ccc(F)cc1 | -13% | ? | i | 32µM*
O=C(COC(=O)/C=C/c1ccccc1)NC1CC1 | -10% | i | i | 18%
O=C(Nc1nnc(-c2ccc3c(c2)CCCC3)o1)c1ccccc1Cl | ? | i | i | 10µM*
COc1cc2c(cc1OC)C(c1ccccc1[N+](=O)[O-])N(C(C)=O)CC2 (centres undefined) | -1% | i | i | 1%
O=C(Nc1cccc(OC(F)(F)F)c1)c1cccc2c(-c3cccnc3)coc12 | -16% | i | ? | 32µM*
OC(COc1ccccc1)Cn1c2ccccc2c2ccccc21 (centres undefined) | 22% | ? | nt | 18µM*
CC(C)(C)OC(=O)N1CCCC(C(=O)Nc2ccc(C(=O)NC3CC3)cc2)C1 (centres undefined) | 4% | i | i | 5%
O=C(c1[nH]c2ccccc2c1Sc1ccc(Cl)cc1)N1CCCCC1 | nt | ? | ? | 9%
Cc1ccccc1-n1c(-c2csc(C)c2C)n[nH]c1=S | 15% | 4.5µM* | i | ?
COc1ccc(/C=C/C(=O)c2ccc[nH]2)cc1OC | 17% | i | i | ?
CCOc1ccc(N(CC(=O)NCCSCc2ccccc2Cl)S(C)(=O)=O)cc1 | 8% | i | i | 8%
Cc1ccc([C@@H]2CC=C(C(=O)O)[C@H](c3ccc(Br)cc3)N2S(=O)(=O)c2ccc(C)cc2)cc1 | -1% | i | i | ?
Cc1ccc(S(=O)(=O)Nc2ccccc2CNc2ccc(Br)cn2)cc1 | 0% | i | nt | 20µM*
CCc1ccc(CN(C)C(=O)c2cc(COc3cncc(Cl)c3)on2)cc1 | 11% | i | i | 25%
CC(SC#N)C(=O)C12CC3CC(CC(C3)C1)C2 (centres undefined) | 6% | i | i | 11µM*
CCCCC(=O)NC(=S)NNC(=O)c1ccc(OC)cc1 | 6.3µM* | ? | i | ?
COc1ccc(Cl)cc1NC(=O)Cn1cc(C(=O)c2ccc(C)cc2)c(=O)c2ccc(C)nc21 | nt | i | i | 0%
CN(C(=O)CSc1ncnc2ccccc12)C1CCCCC1 | 4% | i | i | 13µM*
CCOc1nc(Nc2ccc(OC)cc2)nc(OCC)n1 | -4% | i | i | 22%
C[C@H](CO)N1C[C@H](C)[C@@H](CN(C)S(=O)(=O)c2cccs2)Oc2c(NC(=O)Nc3ccccc3)cccc2C1=O | 1% | i | ? | -25%
COc1ccc(CNC(=S)N/N=C(/C)c2ccccc2)cc1 | -19% | ? | i | 18µM*
COc1ccccc1C(=O)NS(=O)(=O)c1ccc(C)cc1 | ? | i | i | 18µM*
Cc1ccccc1C(=O)N1CCN(c2ncnc3c2cnn3-c2ccccc2)CC1 | ? | i | ? | 14µM*
O=C(NC(=S)NC1CCCCC1)c1ccc(F)cc1 | -14% | ? | i | 26%
CC(OC(=O)/C=C/c1ccccc1)C(=O)Nc1ccc2c(c1)OCCO2 (centres undefined) | 6% | i | i | 12%
O=C(Nc1cc(Cl)ccc1F)C1CCCN(c2nnc(-n3cccc3)s2)C1 (centres undefined) | nt | nt | i | nt
CCOC(=O)c1ccc(N2C(=O)C3CC=CCC3C2=O)cc1 (centres undefined) | 4% | i | i | -7%
CC(C)C1C(=O)N(Cc2cn(CCC3OCCCO3)nn2)CCS(=O)(=O)N1Cc1ccc(-c2ccc(Cl)cc2)cc1 (centres undefined) | -1% | i | i | 16%
